Reference: paper PMC4336329 (PLoS ONE, 2015)
The campaign covered roughly 310,000 compounds. About 2,200 (0.71%) showed an effect of 50% or more. Effects have a minus sign here. The full list was thinned out, with strong results kept by preference.

target: human ether-à-go-go-related gene (hERG) potassium channel (human, UniProt Q12809); assay: primary screen, population patch clamp on CHO cells stably expressing hERG; higher = less effect of the substance
Sequence (Q12809 whole entry, looked up): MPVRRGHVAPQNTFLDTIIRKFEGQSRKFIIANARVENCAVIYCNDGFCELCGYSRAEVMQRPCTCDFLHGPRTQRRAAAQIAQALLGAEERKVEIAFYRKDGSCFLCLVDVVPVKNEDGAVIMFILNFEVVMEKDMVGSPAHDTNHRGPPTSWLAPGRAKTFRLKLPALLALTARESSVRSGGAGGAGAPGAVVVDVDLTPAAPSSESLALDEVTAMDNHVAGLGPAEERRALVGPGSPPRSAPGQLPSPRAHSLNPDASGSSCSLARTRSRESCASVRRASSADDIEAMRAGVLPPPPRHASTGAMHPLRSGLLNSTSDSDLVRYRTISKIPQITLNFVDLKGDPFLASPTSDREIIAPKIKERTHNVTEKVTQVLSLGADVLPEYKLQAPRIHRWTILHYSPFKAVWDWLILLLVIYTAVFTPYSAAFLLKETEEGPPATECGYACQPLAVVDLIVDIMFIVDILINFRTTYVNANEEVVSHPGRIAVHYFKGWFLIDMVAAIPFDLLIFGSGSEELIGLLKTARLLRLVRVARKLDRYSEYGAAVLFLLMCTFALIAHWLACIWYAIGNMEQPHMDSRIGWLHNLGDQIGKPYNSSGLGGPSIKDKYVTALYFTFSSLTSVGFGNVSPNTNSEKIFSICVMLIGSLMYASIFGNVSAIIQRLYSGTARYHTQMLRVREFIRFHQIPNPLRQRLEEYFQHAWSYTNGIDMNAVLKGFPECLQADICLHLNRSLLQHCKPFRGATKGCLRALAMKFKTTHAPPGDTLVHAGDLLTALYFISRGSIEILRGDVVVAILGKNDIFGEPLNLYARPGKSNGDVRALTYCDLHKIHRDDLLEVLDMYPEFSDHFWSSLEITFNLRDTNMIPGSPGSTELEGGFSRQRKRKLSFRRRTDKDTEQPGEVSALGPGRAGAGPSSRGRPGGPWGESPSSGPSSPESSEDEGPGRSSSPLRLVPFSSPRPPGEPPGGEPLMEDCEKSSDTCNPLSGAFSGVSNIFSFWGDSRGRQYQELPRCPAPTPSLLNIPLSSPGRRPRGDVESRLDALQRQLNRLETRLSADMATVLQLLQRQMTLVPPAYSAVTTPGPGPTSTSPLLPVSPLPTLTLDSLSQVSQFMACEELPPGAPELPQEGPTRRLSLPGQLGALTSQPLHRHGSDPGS

In order of rising “hERG current change (%, negative = inhibition) at 1uM” value:
1. CCCN(CCC)CC(O)COc1ccc([N+](=O)[O-])cc1 (stereo not drawn)  -81.4%
2. CCCCN(C)C(=O)c1nc2ccccn2c1CN1CCN(C/C=C/c2ccccc2)CC1  -80.8%
3. COc1ccc(NC(=O)NCCCN2CCN(c3cc(C)ccc3C)CC2)cc1  -80.4%
4. O=[N+]([O-])c1ccc(OCC(O)CN(C2CCCCC2)C2CCCCC2)cc1 (stereo not drawn)  -80.4%
5. COc1ccc(N2CCN(CCCNC(=O)c3cc4sccc4n3C)CC2)cc1  -77.7%
6. CCCNc1c(NS(=O)(=O)c2ccc(OC)c(OC)c2)c(=O)oc2ccccc12  -77.2%
7. COc1ccc(NC(=O)NCCCN2CCc3ccccc3C2)cc1  -69.5%
8. CCN(CC)CCn1c(NS(=O)(=O)c2ccc(Cl)cc2)nc2ccccc21.Cl  -69%
9. CCCN1CCN(CCCNC(=O)c2cc3c(s2)-c2c(C)cccc2OC3)CC1  -67.5%
10. Cc1ccc2nc(N/N=C/c3ccco3)cc(C)c2c1  -62.9%
11. CCOc1ccc(-n2c(-c3ccc(Cl)cc3)c[n+]3c2SCC3)cc1.[Br-]  -60.8%
12. CC1(C)CC(=O)c2cc(OCC(=O)NCCCN3CCN(c4ccc(F)cc4)CC3)ccc2O1  -60.3%
13. CS(=O)(=O)Nc1ccc(C(=O)Nc2ccccc2C(=O)NCc2ccco2)cc1  -58%
14. CCOC(=O)N1CCC(N2C(=O)c3ccccc3C2Nc2c(C)cccc2C)CC1 (stereo not drawn)  -57.6%
15. COc1ccc(OCC(O)CN(C)C(=O)/C=C/c2cccc([N+](=O)[O-])c2)cc1 (stereo not drawn)  -56.7%
16. CCCCN(CCCC)CC(O)COc1ccccc1C(=O)Nc1ccccc1 (stereo not drawn)  -55%
17. CC(C)CN(CC(C)C)CC(O)COc1ccc([N+](=O)[O-])cc1.Cl (stereo not drawn)  -52.1%
18. COc1cccc(NC(=O)NCCCN2CCN(c3ccc(F)cc3)CC2)c1  -51%
19. CN(C)C1(CNC(=O)c2ccc(NS(=O)(=O)c3ccc(Cl)c(Cl)c3)cc2)CCCCC1  -50.9%
20. COc1ccc(N2CCN(CCCNC(=O)Nc3ccccc3)CC2)cc1  -50.5%
21. O=C(NCCCN1CCc2ccccc2C1)Nc1ccc(Cl)cc1  -44.5%
22. CCCCN(CCCC)CC(O)COc1ccc(Br)cc1 (stereo not drawn)  -43.6%
23. Cc1nccn1CC(O)COc1ccc([N+](=O)[O-])cc1 (stereo not drawn)  -41.3%
24. COc1ccc(OCC(O)CN(C2CCCCC2)C2CCCCC2)cc1.Cl (stereo not drawn)  -37.9%
25. CCCN(CCC)CC(O)COc1ccccc1C(=O)Nc1ccccc1.Cl (stereo not drawn)  -35.8%
26. Cl.O=[N+]([O-])c1ccc(OCC(O)CNC2CCCC2)cc1 (stereo not drawn)  -30.3%
27. COc1ccccc1N1CCN(CCCNC(=O)Nc2ccccc2)CC1  -28.8%
28. CC1(C)CC(=O)c2cc(OCC(=O)NCCCN3CCN(c4ccccc4F)CC3)ccc2O1  -26%
29. COc1ccc(Cl)c(N2CCN(CCCNC(=O)Nc3ccc(C)cc3)CC2)c1  -24.5%
30. CC1CCN(CCCNC(=O)c2cc3sccc3n2C)CC1  -23.6%
31. CCN(CC)CCn1c(NS(=O)(=O)c2ccc(C)cc2)nc2ccccc21  -17.8%
32. O=[N+]([O-])c1ccc(OCC(O)CN(CCO)CCO)cc1 (stereo not drawn)  -16.9%
33. Cn1c(C(=O)NCCCN2CCCCC2)cc2sccc21  -13.7%
34. CCOC(=O)N1CCC(N2C(=O)c3ccccc3C2Nc2ccccc2C)CC1 (stereo not drawn)  -8.54%
35. C[C@@H](C(=O)Nc1ccc2ccccc2c1)[C@H]1C[C@]1(C)[C@H](NS(=O)(=O)c1ccc(-c2ccccc2)cc1)c1ccccc1  -8.41%
36. Cc1cc(S(=O)(=O)Nc2ccc(C(=O)NCC3(N(C)C)CCCCC3)cc2)ccc1F  -7.71%
37. CCCNc1c(NS(=O)(=O)c2ccc(C)c(C)c2)c(=O)oc2ccccc12  -6.38%
38. COc1ccc(-c2c[n+]3c(n2-c2ccccc2)SCC3)cc1.[Br-]  -6.21%
39. O=C(OCc1cnc(Cl)s1)c1cccc(Cl)c1  -5.8%
40. Cc1cccc2c1-c1sc(C(=O)NCCCN3CCC(C)CC3)cc1CO2  -5.27%
41. COc1ccc(NC(=O)NCCCN2CCN(c3ccccc3F)CC2)cc1  -5%
42. CSc1cccc(NC(=S)NCCCN2CCN(c3ccc(F)cc3)CC2)c1  -3.39%
43. Nc1c(C(=O)NCCN2CCOCC2)c2nc3ccccc3nc2n1-c1ccccc1  -3.09%
44. COc1ccc(NC(=O)NCCN2CCc3ccccc3C2)cc1  -1.55%
45. CCN(CC)CCn1c(NC(=O)c2ccc(Cl)cc2)nc2ccccc21  -0.305%
46. COc1ccc(C(=O)N2CCCC(Nc3ccc(C)c(C)c3)C2)cc1 (stereo not drawn)  -0.108%
47. CCOC(=O)N1CCN(C(=O)c2oc3ccc(S(=O)(=O)N4CC(C)CC(C)C4)cc3c2C)CC1 (stereo not drawn)  0.354%
48. Cc1cccc2cc(CN(Cc3ccc(F)cc3)C(=O)N3CCOCC3)c(=O)[nH]c12  1.19%
49. CCCCN(CCCC)CC(O)COc1ccccc1Br.Cl (stereo not drawn)  1.61%
50. CS(=O)(=O)Nc1ccccc1C(=O)NCc1ccco1  1.75%
51. O=C(/C=C/c1ccccc1)N(c1ccccn1)C1CCCCC1  3.14%
52. Clc1ccc(-c2c[n+]3c(n2-c2ccccc2)SCC3)cc1.[Cl-]  3.68%
53. CC(C)(C)OC(=O)NC(CNCc1ccccc1)Cc1ccccc1 (stereo not drawn)  3.93%
54. COc1cccc(NC(=O)NCCN2CCCCC2)c1  4.59%
55. OC1CCC(NC(=S)Nc2ccc(SC(F)F)cc2)CC1 (stereo not drawn)  6.06%
56. CCOC(=O)N1CCC(N2C(=O)c3ccccc3C2Nc2ccccc2)CC1 (stereo not drawn)  6.14%
57. CCCCN(C)C(=O)c1nc2ccccn2c1CN1CCN(c2ncccn2)CC1  6.17%
58. COC(=O)c1ccc(OCC(O)CN(CC(C)C)CC(C)C)cc1 (stereo not drawn)  6.51%
59. CC(C)CCNC(=O)Cc1csc(-c2ccccc2)n1  6.54%
60. CCOc1ccc(NS(=O)(=O)c2ccc(C(=O)NCC3(N(C)C)CCCCC3)cc2)cc1  6.85%
61. O=C(CC1CCCCC1)NCc1ccco1  7.39%
62. CC(C)N(C(=O)/C=C/c1cccc([N+](=O)[O-])c1)C(C)C  7.97%
63. O=C1C(Cl)=C(N2CCN(Cc3ccccc3)CC2)C(=O)N1c1ccccc1  8.07%
64. CC(=O)N1CCc2cc(S(=O)(=O)CCC(=O)Nc3cc(C)cc(C)c3)ccc21  8.33%
65. Cc1ccc(NC(=S)/N=C(\N)Nc2nc(C)c3cc(C)c(C)cc3n2)cc1C  8.63%
66. O=C(CCS(=O)(=O)c1ccc2c(c1)NC(=O)CO2)NCCc1ccccc1  9.02%
67. O=C(CN1C(=O)/C(=C/c2ccccc2)SC1=S)Nc1cccnc1  9.4%
68. Cc1ccc2nc(SCC(=O)N/N=C/c3ccco3)cc(C)c2c1  9.47%
69. CCCc1cc(C(=O)Nc2ccc(Cl)cn2)cs1  9.72%
70. CCCNc1c(NS(=O)(=O)c2ccc(C(C)(C)C)cc2)c(=O)oc2ccccc12  9.75%
71. COc1cc(C2SCCS2)cc(Br)c1Oc1ncccc1[N+](=O)[O-]  10.3%
72. COc1ccc(CCC(=O)Nc2ccc(Cn3ccnc3)cc2)cc1  10.4%
73. Cc1cc(N/N=C/c2ccco2)c2ccccc2n1  10.7%
74. CCCSc1nnc2n(N)c(=O)c3ccccc3n12  11.3%
75. CCn1cc(Br)c(C(=O)N(C)Cc2ccccc2)n1  11.4%
76. COc1cccc(C(=O)Nc2cccc(C(C)=O)c2)c1  11.4%
77. CCCCN(C)C(=O)c1nc2ccccn2c1CN1CCSCC1  12.1%
78. COCCOC(=O)C1=C(N)Oc2c(c(=O)oc3ccccc23)[C@@]12C(=O)Nc1ccccc12  12.1%
79. CC(C)CC(=O)Nc1ccc(C(=O)NNC(=O)C(c2ccccc2)c2ccccc2)cc1  12.2%
80. Fc1ccccc1NC(=S)N1CCOCC1  12.2%
81. COc1ccc(NC(=O)NCCN2CCN(c3cc(OC)ccc3OC)CC2)cc1  13.5%
82. CC(C)(C)c1ccc(C(=O)O/N=C(\N)c2ccccn2)cc1  13.9%
83. COc1ccc(OCC(O)CNC(=O)/C=C/c2cccc([N+](=O)[O-])c2)cc1 (stereo not drawn)  14.8%
84. CS(=O)(=O)N(Cc1ccco1)CC(O)Cn1c2ccccc2c2ccccc21 (stereo not drawn)  15%
85. Cc1nc2ccc(Br)cc2c2c1CC(CO)O2 (stereo not drawn)  15.9%
86. COCc1cc(Sc2ccc(OC)cc2)nc(-c2ccccc2)n1  16.2%
87. Cc1cccc2c1-c1sc(C(=O)NCCCN3CCCC(C)C3)cc1CO2 (stereo not drawn)  16.2%
88. CS(=O)(=O)Nc1ccc(C(=O)NCc2ccco2)cc1  16.3%
89. CC1(C)CC(=O)c2cc(OCC(=O)NCCN3CCOCC3)ccc2O1  16.6%
90. Oc1c(Br)cc(/C=N/n2c(-c3ccccc3)n[nH]c2=S)c(Br)c1O  17.1%
